Compound activity: PubChem BioAssay, Sanford-Burnham Center for Chemical Genomics
TIM10 inh: growth inhibitors of isogenic TIM10 control yeast, primary screen, counter-screen for tim10-1 yeast inhibitor project, luminescence, uHTS; S. cerevisiae TIM10 strain growth, BacTiter-Glo luminescence, 24 h; 330,000 tested, 1.4% active; AID 463195, 2010; inhibition, % at 10 µM;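 active means inhibition of 40% or more at the single tested concentration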;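 further: wild-type TIM10 isogenic control strain grown at permissive 25 °C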
tim10-1 inh: growth inhibitors of tim10-1 mutant yeast, primary screen, luminescence, uHTS | S. cerevisiae tim10-1 ts strain growth, BacTiter-Glo, 24 h | AID 463190, 2010 | 330,000 tested, 2.2% active | inhibition, % at 20 µM;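 active means inhibition of at least 40%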;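 further: mutant grown at 25 °C; 0% = DMSO wells with yeast and 100% = wells holding no yeast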
tim23-1 inh: growth inhibitors of tim23-1 mutant yeast, primary screen, luminescence, uHTS; S. cerevisiae tim23-1 growth, BacTiter-Glo luminescence, 24 h; inhibition, % at 20 µM; 330,000 tested, 1.3% active;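 active means growth inhibition of the mutant yeast at or above 50%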;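 further: temperature-sensitive mutant grown at 25 °C; plate controls were DMSO-treated mutant yeast for no effect and medium wells lacking yeast for full effect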
NALP1 inh: NALP1 inflammasome inhibitors in reconstituted yeast, colorimetric, S. cerevisiae, triplicate retest; S. cerevisiae NALP1/ASC/caspase-1 growth, X-gal OD620, 72 h; inhibition, % at 10 µM; 280,000 tested, 0.61% active; AID 2071, 2009; in the data active means inhibition mostly above about 24%, no sharp cut-off; inactive means mostly below about 32%
NALP3 yeast inh: NALP3 inflammasome inhibitors in reconstituted yeast, primary screen, luminescence, uHTS. inhibition, % at 10 µM. 330,000 tested, 0.39% active. Yeast reconstituted NLRP3/ASC/caspase-1, beta-gal luminescence, 24 h;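 active means inhibition of 50% or more; inactive means inhibition below 50%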;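 further: plate controls were induced DMSO wells for no effect and uninduced yeast grown without galactose for full effect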
tim10-1 confirm: growth inhibitors of tim10-1 mutant yeast, confirmation, single concentration, luminescence, S. cerevisiae; shares compounds with tim10-1 inh; S. cerevisiae tim10-1 ts strain growth, BacTiter-Glo, 24 h; inhibition, % at 20 µM; 7,400 tested, 56% active; AID 463213, 2010;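 active means inhibition of yeast growth at or above a set limit in either of two repeat tests at 20 µM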;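 further: tim10-1 mutant grown at permissive 25 °C to find synthetic lethal compounds; 0% = DMSO yeast wells and 100% = medium wells without yeast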
* marks the source's active call; other numbers are inactive results. In the library only some 4% were active in any assay of this set; here they are far more common.

Results for COc1ccc(CNC(=O)C2CCN(S(=O)(=O)c3ccc4c(c3)CC(C)N4C(=O)C3CC3)CC2)cc1 (centres undefined) ?
TIM10 inh: 14; tim10-1 inh: 40; tim23-1 inh: 38; NALP1 inh: 13; NALP3 yeast inh: 15; tim10-1 confirm: 31*

Results for CCCCn1c(N)c(N(CCC(C)C)C(=O)C2CC(=O)N(CCc3ccc(OC)c(OC)c3)C2)c(=O)[nH]c1=O (centres undefined) ?
TIM10 inh: 10; tim10-1 inh: 11; tim23-1 inh: 1; NALP3 yeast inh: 21

What do the screens show for `C[C@H](CO)N1C[C@H](C)[C@@H](CN(C)Cc2ccc(Cl)c(Cl)c2)Oc2c(NS(=O)(=O)c3cccs3)cccc2C1=O`?
TIM10 inh: -2; tim10-1 inh: 1; tim23-1 inh: 8; NALP3 yeast inh: 10

What do the screens show for `Oc1ccccc1CNc1ccc(OC(F)(F)F)cc1`?
TIM10 inh: 33; tim10-1 inh: 42*; tim23-1 inh: 33; NALP1 inh: 8; NALP3 yeast inh: 7; tim10-1 confirm: 27

Results for CSc1ccc2nnc(-c3cccc(F)c3)n2n1 ?
TIM10 inh: 20; tim10-1 inh: 48*; tim23-1 inh: 48; NALP1 inh: -1; NALP3 yeast inh: 9; tim10-1 confirm: 41*

How did O=C(NC(=S)Nc1ccccc1N1CCCCC1)c1ccc(F)cc1Cl do in these assays?
TIM10 inh: 33; tim10-1 inh: 34; tim23-1 inh: 41; NALP1 inh: -2; NALP3 yeast inh: 19

Results for CCOc1cc(/C=C2\C(=O)N(Cc3ccc(C)cc3)C(C)=C2C(=O)OC)ccc1O ?
TIM10 inh: 28; tim10-1 inh: 44*; tim23-1 inh: 47; NALP1 inh: -4; NALP3 yeast inh: -3; tim10-1 confirm: 25

How did Cc1cnccc1CNC(=O)C1CCC(=O)N(Cc2ccc(Cl)cc2)C1 (centres undefined) do in these assays?
TIM10 inh: 21; tim10-1 inh: 13; tim23-1 inh: 13; NALP1 inh: 24; NALP3 yeast inh: 12

What do the screens show for `C(=N\N1CCOCC1)/c1cn(-c2ccccc2)nc1-c1ccccc1`?
TIM10 inh: 8; tim10-1 inh: 49*; tim23-1 inh: 50; NALP1 inh: -4; NALP3 yeast inh: 31; tim10-1 confirm: 40*

What do the screens show for `COc1ccccc1N1CCN(C(=O)c2oc3cc(C)cc(C)c3c2C)CC1`?
TIM10 inh: 28; tim10-1 inh: 45*; tim23-1 inh: 30; NALP1 inh: -25; NALP3 yeast inh: 6; tim10-1 confirm: 28

How did COC(=O)CC(NC(=O)Nc1ccccc1F)c1ccc2c(c1)OCO2 (centres undefined) do in these assays?
TIM10 inh: 13; tim10-1 inh: -1; tim23-1 inh: 24; NALP1 inh: -9; NALP3 yeast inh: 17

How did CC1CC(C)CN(S(=O)(=O)c2ccc3c(c2)CC(C)N3C(=O)C2CCC2)C1 (centres undefined) do in these assays?
TIM10 inh: 21; tim10-1 inh: 43*; tim23-1 inh: 46; NALP1 inh: 4; NALP3 yeast inh: -8; tim10-1 confirm: 12

How did c1ccc(-c2cc(-c3nnc4n3N=C(c3ccc5ccccc5c3)CS4)[nH]n2)cc1 do in these assays?
TIM10 inh: 10; tim10-1 inh: 48*; tim23-1 inh: 26; NALP1 inh: 40; NALP3 yeast inh: 8; tim10-1 confirm: 8

How did O=C(NCCc1ccc(Cl)cc1)C1CCN(S(=O)(=O)c2cccs2)CC1 do in these assays?
TIM10 inh: 36; tim10-1 inh: 50*; tim23-1 inh: 15; NALP1 inh: 10; NALP3 yeast inh: 13; tim10-1 confirm: 40*

Results for CC(C)(C)c1ccc(-c2csc(NNC3=NCCCCC3)n2)cc1 ?
TIM10 inh: 23; tim10-1 inh: 45*; tim23-1 inh: 37; NALP1 inh: 0; NALP3 yeast inh: 10; tim10-1 confirm: 22

Results for Cc1ccc(NC(=O)C/C(N)=N/OC(=O)Nc2ccc(C)c(Cl)c2)cc1 ?
TIM10 inh: 38; tim10-1 inh: 27; tim23-1 inh: 14; NALP3 yeast inh: 2

Results for O=C(CN1CCN(C(=O)C2CCN(C(=O)/C=C/c3ccccc3)CC2)CC1)Nc1ccccc1Cl ?
TIM10 inh: 9; tim10-1 inh: -3; tim23-1 inh: -3; NALP3 yeast inh: 12

How did COc1ccccc1N1CN(S(=O)(=O)c2ccc(C)cc2)c2nc3ccccc3nc21 do in these assays?
TIM10 inh: 4; tim10-1 inh: 14; tim23-1 inh: 15; NALP3 yeast inh: 9

How did CCc1ccc2oc(-c3cc(N)ccc3O)nc2c1 do in these assays?
TIM10 inh: 24; tim10-1 inh: 14; tim23-1 inh: 7; NALP1 inh: 2; NALP3 yeast inh: 18

Results for C[C@@H]1[C@H](O)C[C@@]23COC(=O)C2=CCCC3[C@@]1(C)CCC1COC(=O)C1 (some centres undefined) ?
TIM10 inh: 2; tim10-1 inh: -22; tim23-1 inh: -5; NALP3 yeast inh: 5

Results for O=C(c1cc(COc2c(F)cccc2F)on1)N1CCC(c2ccccc2Cl)C1 (centres undefined) ?
TIM10 inh: 5; tim10-1 inh: 20; tim23-1 inh: 16; NALP1 inh: 0; NALP3 yeast inh: 8

How did Cc1ccc(C)c(S(=O)(=O)N2CCN(C(=O)CSC(=S)N3CCCC3)CC2)c1 do in these assays?
TIM10 inh: 6; tim10-1 inh: 9; tim23-1 inh: 25; NALP3 yeast inh: 8

What do the screens show for `CCOc1ccc(N(CC(=O)NC2CCCCC2)C(=O)Cn2nnc(-c3ccc(C)o3)n2)cc1`?
TIM10 inh: 10; tim10-1 inh: 11; tim23-1 inh: 8; NALP1 inh: 9; NALP3 yeast inh: 1

Results for Cc1ccc2c(c1)c1c3n2CCN(C(=O)CCl)C3CCC1 (centres undefined) ?
TIM10 inh: 6; tim10-1 inh: 43*; tim23-1 inh: 22; NALP1 inh: -1; NALP3 yeast inh: -6; tim10-1 confirm: 30

How did CCCCc1cc(=O)oc2cc(OC(C)C(=O)NCCN3CCOCC3)c(Cl)cc12 (centres undefined) do in these assays?
TIM10 inh: -4; tim10-1 inh: 8; tim23-1 inh: -2; NALP1 inh: 25; NALP3 yeast inh: 6

What do the screens show for `O=C(c1cc(COc2ccc(F)cc2Cl)on1)N1CCCC(OCc2cccnc2)C1` (centres undefined)?
TIM10 inh: 8; tim10-1 inh: 44*; tim23-1 inh: 20; NALP1 inh: 7; NALP3 yeast inh: -7; tim10-1 confirm: 26

Results for COc1ccc(-c2ccnc3nc(Sc4ncc(C(F)(F)F)cc4Cl)nn23)cc1 ?
TIM10 inh: 32; tim10-1 inh: 51*; tim23-1 inh: 46; NALP1 inh: -4; NALP3 yeast inh: 17; tim10-1 confirm: 29

What do the screens show for `Clc1ccc(-n2nnnc2-c2cnc3ccc(Cl)cc3c2-c2ccccc2)cc1`?
TIM10 inh: 1; tim10-1 inh: -24; tim23-1 inh: 38; NALP3 yeast inh: 9
